The source of these data is the antibiotic and cytotoxicity screens of Wong et al. (2023).

The structures appear in SMILES notation. The whole screen tested about 39,000 compounds, of which about 1,500 (3.8%) were called active. This excerpt belongs to a sample that is enriched for actives.

The test system of the assay is HSkMC (human skeletal muscle cells). In words: cytotoxicity call (relative viability < 0.9). The note with it: 10 µM.
With `C[C@@H]1CN([C@@H](C)CO)C(=O)c2cccc(NC(=O)c3nc4ccccc4s3)c2O[C@H]1CN(C)Cc1ccc(C(F)(F)F)cc1`, the cytotoxicity call was “inactive”.

Consider `C[C@H](CO)N1C[C@H](C)[C@@H](CN(C)C(=O)NC2CCCCC2)OCCCC[C@H](C)Oc2ccc(NC(=O)C3CCCCC3)cc2C1=O`, for which the cytotoxicity call was “inactive”.

Regarding `C[C@@H]1O[C@H]2Oc3c(-c4ccc(O)cc4)oc4cc(O)c(c(O)c4c3=O)-c3cc(ccc3O)/C=C\C(=O)OC[C@H]3O[C@@H](O[C@H]([C@H]1O)[C@H]2O)[C@H](O)[C@@H](O)[C@@H]3O`, the cytotoxicity call was “inactive”.

For the compound `C[C@H](CO)N1C[C@H](C)[C@H](CN(C)Cc2ccc(C(F)(F)F)cc2)OCCCC[C@H](C)Oc2ccc(NC(=O)NC3CCCCC3)cc2C1=O`, the cytotoxicity call is “inactive”.

For `C[C@@H]1CN([C@@H](C)CO)C(=O)c2cc(NS(=O)(=O)c3ccccc3)ccc2O[C@H]1CN(C)Cc1ccc(Oc2ccccc2)cc1`, the cytotoxicity call was “inactive”.

Take `OC[C@H]1O[C@@H](S[C@@H]2O[C@H](CO)[C@H](O)[C@H](n3cc(-c4cccc(F)c4)nn3)[C@H]2O)[C@H](O)[C@@H](n2cc(-c3cccc(F)c3)nn2)[C@H]1O`: the cytotoxicity call is “inactive”.

In the case of `C[C@H](CO)N1C[C@H](C)[C@H](CN(C)Cc2ccc(-c3ccccc3)cc2)Oc2ccc(NS(=O)(=O)c3ccc(Cl)cc3)cc2CC1=O`, the cytotoxicity call was “inactive”.

As for `Cc1cc(C(=O)Nc2cccc3c2O[C@H](CN(C)S(=O)(=O)c2ccccc2)[C@H](C)CN([C@@H](C)CO)C3=O)n(C)n1`, the cytotoxicity call was “inactive”.

On to `C[C@@H]1CN([C@@H](C)CO)C(=O)c2cc(NS(=O)(=O)c3ccc(Cl)cc3)ccc2O[C@@H](C)CCCCO[C@H]1CN(C)S(=O)(=O)c1ccc(F)cc1`, for which the cytotoxicity call was “inactive”.

Take `COc1ccc(S(=O)(=O)Nc2ccc3c(c2)CC(=O)N([C@H](C)CO)C[C@@H](C)[C@H](CN(C)Cc2ccncc2)O3)cc1`: the cytotoxicity call was “inactive”.

Regarding `C[C@@H]1CCCCO[C@@H](CN(C)C(=O)Cc2ccccc2)[C@@H](C)CN([C@@H](C)CO)C(=O)c2cc(NS(=O)(=O)c3ccc(Cl)cc3)ccc2O1`, the cytotoxicity call was “inactive”.

As for `C[C@@H]1CN([C@H](C)CO)C(=O)Cc2cc(NC(=O)Nc3ccc(C(F)(F)F)cc3)ccc2O[C@H]1CN(C)Cc1ccc(Cl)c(Cl)c1`, the cytotoxicity call is “active”.

For `CO[C@H]1CN(C)C(=O)c2ccc(NC(C)=O)cc2OC[C@@H](C)N(S(=O)(=O)c2cn(C)cn2)C[C@@H]1C`, the cytotoxicity call is “inactive”.

In the case of `C[C@H](CO)N1C[C@H](C)[C@H](CN(C)Cc2ccncc2)Oc2ccc(NC(=O)Nc3ccc(C(F)(F)F)cc3)cc2CC1=O`, the cytotoxicity call was “inactive”.

In the case of `C[C@@H]1CN([C@H](C)CO)C(=O)c2cc(NC(=O)Nc3ccccc3)ccc2O[C@H]1CN(C)Cc1ccc(Oc2ccccc2)cc1`, the cytotoxicity call was “inactive”.

On to `O=C(NCCN1CCOCC1)[C@@H]1c2ccccc2C(=O)N(Cc2cc(C(F)(F)F)cc(C(F)(F)F)c2)[C@H]1c1ccc(CO)cc1`, for which the cytotoxicity call is “inactive”.

Turning to `C[C@@H]1CN([C@@H](C)CO)S(=O)(=O)c2ccc(C#Cc3ccccc3F)cc2O[C@H]1CN(C)C(=O)c1ccc2c(c1)OCO2`, the cytotoxicity call was “active”.

For the compound `C[C@H]1CN([C@@H](C)CO)C(=O)c2cc(NC(=O)Cc3ccccc3)ccc2O[C@@H]1CN(C)C(=O)Nc1cccc2ccccc12`, the cytotoxicity call was “inactive”.

For the compound `COc1ccc(S(=O)(=O)Nc2ccc3c(c2)CC(=O)N([C@@H](C)CO)C[C@H](C)[C@H](CN(C)Cc2ccc(Oc4ccccc4)cc2)O3)cc1`, the cytotoxicity call is “active”.

As for `O=C(c1ccc(Cl)cc1)c1coc2c1cc(O)c1ccccc12`, the cytotoxicity call is “active”.

Regarding `C[C@@H]1CN([C@@H](C)CO)C(=O)Cc2cc(NC(=O)Nc3cccc4ccccc34)ccc2O[C@@H]1CN(C)S(=O)(=O)c1cccs1`, the cytotoxicity call is “inactive”.

For `COc1ccc(NC(=O)N(C)C[C@H]2OCCCC[C@@H](C)Oc3ccc(NC(=O)NC(C)C)cc3C(=O)N([C@H](C)CO)C[C@H]2C)cc1`, the cytotoxicity call was “inactive”.

On to `Cc1ccc(S(=O)(=O)Nc2ccc3c(c2)CC(=O)N([C@@H](C)CO)C[C@@H](C)[C@H](CN(C)Cc2ccc(C(F)(F)F)cc2)O3)cc1`, for which the cytotoxicity call is “inactive”.

As for `C[C@H]1CN([C@@H](C)CO)C(=O)Cc2cc(NC(=O)Nc3cccc(C(F)(F)F)c3)ccc2O[C@H]1CN(C)S(=O)(=O)c1ccc(Oc2ccccc2)cc1`, the cytotoxicity call is “inactive”.

With `COc1ccc(O)c(N)c1`, the cytotoxicity call was “inactive”.

Turning to `C[C@@H]1CN([C@H](C)CO)C(=O)Cc2cc(NS(=O)(=O)c3ccccc3)ccc2O[C@@H]1CN(C)Cc1ccc(C(=O)O)cc1`, the cytotoxicity call is “inactive”.

Consider `COc1ccc2c3c([nH]c2c1)[C@H](CO)N(CC1CCCC1)C[C@]13CCN(CC1)C(=O)c1ccc(cc1)F`, for which the cytotoxicity call is “active”.

`O=C(N[C@H]1CC[C@@H](CC(=O)N2CCOCC2)O[C@@H]1CO)c1ccc2c(c1)OCO2`: the cytotoxicity call is “inactive”.

In the case of `C[C@@H]1CCCCO[C@@H](CN(C)S(=O)(=O)c2cn(C)cn2)[C@@H](C)CN([C@@H](C)CO)C(=O)c2cc(NS(=O)(=O)c3cccs3)ccc2O1`, the cytotoxicity call is “inactive”.

In the case of `C[C@@H]1CN([C@H](C)CO)C(=O)c2cccc(NC(=O)Nc3ccccc3)c2O[C@@H]1CN(C)S(C)(=O)=O`, the cytotoxicity call is “inactive”.

Turning to `C[C@H](CO)N1C[C@H](C)[C@H](CN(C)Cc2ccccc2)Oc2ccc(NC(=O)Nc3ccc(C(F)(F)F)cc3)cc2C1=O`, the cytotoxicity call was “inactive”.

For `C[C@H]1CN([C@@H](C)CO)C(=O)c2cc(NC(=O)Nc3ccc(C(F)(F)F)cc3)ccc2O[C@@H]1CN(C)CC1CCCCC1`, the cytotoxicity call is “inactive”.

With `Cc1noc(C)c1NC(=O)Nc1ccc2c(c1)C(=O)N([C@H](C)CO)C[C@H](C)[C@@H](CN(C)C(=O)Nc1ccc3c(c1)OCO3)OCCCC[C@H](C)O2`, the cytotoxicity call is “inactive”.

As for `C[C@@H]1CN([C@@H](C)CO)C(=O)Cc2cc(NC(=O)Nc3ccc(C(F)(F)F)cc3)ccc2O[C@H]1CN(C)Cc1ccc(-c2ccccc2)cc1`, the cytotoxicity call was “active”.

With `Cc1noc(C)c1NC(=O)Nc1ccc2c(c1)C(=O)N([C@@H](C)CO)C[C@H](C)[C@H](CN(C)C(=O)Nc1ccc(C(F)(F)F)cc1)O2`, the cytotoxicity call was “inactive”.

As for `COc1ccc([Si](C)(C)[C@H]2[C@H](CCO)O[C@@]3(C(=O)N(Cc4ccccc4)c4ccc(N(C=O)c5ccccc5)cc43)[C@@H]2C)cc1`, the cytotoxicity call was “inactive”.

For `Cc1ccc(S(=O)(=O)N(C)C[C@@H]2Oc3ccc(NC(=O)Nc4ccc(C(F)(F)F)cc4)cc3C(=O)N([C@@H](C)CO)C[C@H]2C)cc1`, the cytotoxicity call is “inactive”.

As to `C[C@H](CO)N1C[C@H](C)[C@@H](CN(C)Cc2ccccc2)OCCCC[C@H](C)Oc2ccc(NC(=O)Nc3ccc(F)cc3)cc2C1=O`, the cytotoxicity call is “inactive”.

As to `CN1CCN(c2nc3c(c(=O)[nH]c(=O)n3C)n2CC(=O)c2ccc(Cl)cc2)CC1`, the cytotoxicity call was “inactive”.

`CCC(=O)N[C@@H]1CC[C@H](CC(=O)OC)O[C@@H]1CO`: the cytotoxicity call was “inactive”.

For `C[C@@H]1CN([C@H](C)CO)C(=O)c2cc(NC(=O)CCCN(C)C)ccc2O[C@H]1CN(C)S(=O)(=O)c1cn(C)cn1`, the cytotoxicity call was “inactive”.

Take `COc1cccc(S(=O)(=O)N2C[C@H](O)COC[C@@H]3O[C@@H](CC(=O)NCCCN4CCOCC4)CC[C@H]32)c1`: the cytotoxicity call was “inactive”.

`C[C@H](CO)N1C[C@H](C)[C@H](CN(C)Cc2ccc(Oc3ccccc3)cc2)Oc2ccc(NC(=O)c3ccncc3)cc2C1=O`: the cytotoxicity call was “inactive”.

Consider `COc1ccc(-c2cc(=O)c3c(O)cc(O[C@@H]4O[C@H](CO[C@H]5O[C@H](C)[C@@H](O)[C@H](O)[C@@H]5O)[C@@H](O)[C@H](O)[C@H]4O)cc3o2)cc1O`, for which the cytotoxicity call is “inactive”.

With `Cc1nc(C)n(C(=O)N2CCOCC2)n1`, the cytotoxicity call is “inactive”.

Turning to `C[C@@H]1CN([C@@H](C)CO)C(=O)c2cc(NC(=O)Nc3ccccc3)ccc2O[C@@H](C)CCCCO[C@H]1CN(C)C(=O)Nc1cccc2ccccc12`, the cytotoxicity call is “inactive”.

Regarding `COc1ccc2c3c([nH]c2c1)[C@H](CO)N(C[C@]13CCN(CCc2ccccc2)CC1)C(=O)CN1CCOCC1`, the cytotoxicity call is “inactive”.

Turning to `COc1ccc(CN(C)C[C@@H]2OCCCC[C@H](C)Oc3ccc(NC(=O)Nc4cccc5ccccc45)cc3C(=O)N([C@@H](C)CO)C[C@H]2C)cc1`, the cytotoxicity call was “active”.

With `C=CC(=O)NS(=O)(=O)c1ccccc1`, the cytotoxicity call is “inactive”.

Regarding `C#CC1(O)CCC2C3CCC4=CCCCC4C3CCC21C` (stereo unspecified), the cytotoxicity call is “active”.

`C[C@@H]1CN([C@H](C)CO)C(=O)c2cc(NC(=O)Nc3ccc(C(F)(F)F)cc3)ccc2O[C@@H]1CN(C)Cc1ccc(-c2ccccc2)cc1`: the cytotoxicity call was “active”.

Turning to `C[C@H](CO)N1C[C@H](C)[C@H](CN(C)Cc2ccc(Cl)c(Cl)c2)OCCCC[C@H](C)Oc2ccc(NS(=O)(=O)c3ccc(F)cc3)cc2C1=O`, the cytotoxicity call is “active”.

Consider `Cc1ccc(-c2ccc3c(c2)O[C@H](CN(C)C(=O)CN(C)C)[C@H](C)CN([C@@H](C)CO)S3(=O)=O)cc1`, for which the cytotoxicity call was “inactive”.

Take `COc1ccc(NC(=O)Nc2ccc3c(c2)C(=O)N([C@H](C)CO)C[C@@H](C)[C@@H](CN(C)C(=O)Nc2cccc4ccccc24)O3)cc1`: the cytotoxicity call was “active”.

With `Cc1ccc(S(=O)(=O)N(C)C[C@H]2Oc3ncc(Br)cc3C(=O)N([C@H](C)CO)C[C@H]2C)cc1`, the cytotoxicity call is “inactive”.

Regarding `CCCCCCCCNC[C@@H](O)[C@H](O)[C@@H](O)[C@@H](O)CO`, the cytotoxicity call was “inactive”.

For the compound `C[C@H]1CCCCO[C@@H](CN(C)C(=O)NC2CCCCC2)[C@@H](C)CN([C@@H](C)CO)C(=O)c2cc(NC(=O)Nc3ccc(C(F)(F)F)cc3)ccc2O1`, the cytotoxicity call was “inactive”.

As to `CC(=O)N1C[C@@H](NC(=O)c2nccn2C)[C@@H]2OCCC[C@@H]21`, the cytotoxicity call is “inactive”.

As for `C[C@@H]1CCCCO[C@@H](CN(C)CC2CC2)[C@H](C)CN([C@H](C)CO)C(=O)c2cc(NC(=O)Cc3ccccc3)ccc2O1`, the cytotoxicity call is “inactive”.

As to `CC(C)=CCc1c2c(c3occ(-c4ccc(O)cc4)c(=O)c3c1O)C=CC(C)(C)O2`, the cytotoxicity call was “inactive”.

Regarding `CN(C)CC(=O)N[C@H]1C=C[C@H](CC(=O)NCCN2CCCCC2)O[C@H]1CO`, the cytotoxicity call was “inactive”.
